Laboratory results from PubChem BioAssay AID1159580 (chemical genetic matrix, 2015).
“And” between values parts separate entries of the source, which are not always exact repeats. Identical values can stand only once. In all, about 5,500 compounds went through this assay and about 2,000 (36%) were called active. About 18% were inconclusive and are not listed. No stated cut-off is given here; in the data, active means normalized growth mostly below about 0.91 (no sharp cut-off); inconclusive means no clear call, values can overlap the other calls; inactive means mostly above about 0.92. The list shows a part of the results.

Assay: chemical genetic growth profiling, strain panel (AID 1159580);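 further: tested at 20 µM; growth read once vehicle control cultures reached saturation at 30 °C; 1 = growth at the plate median or of vehicle wells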
Settings: S. cerevisiae deletion strains, growth OD

Measured: normalized growth

CC12CCCC(O)(C1)C1CC(C)(C)C1CC2 (configuration not stated)
inactive: locus YAL013W, strain DEP1, stronger effect = lower value 1.02 | locus YAL021C, strain ccr4, stronger effect = lower value 1 | locus YAL026C, strain drs2, stronger effect = lower value 1 | locus YAL030W, strain snc1, stronger effect = lower value 0.985 | locus YBL061C, strain skt5, stronger effect = lower value 0.993 | locus YBR009C, strain hhf1, stronger effect = lower value 0.947 | locus YBR021W, strain FUR4, stronger effect = lower value 1 | locus YBR023C, strain chs3, stronger effect = lower value 0.951 | locus YBR171W, strain sec66, stronger effect = lower value 0.987 | locus YBR229C, strain ROT2, stronger effect = lower value 1 | locus YBR231C, strain swc5, stronger effect = lower value 0.977 | locus YBR279W, strain paf1, stronger effect = lower value 0.959 | locus YCL011C, strain gbp2, stronger effect = lower value 0.965 | locus YCL016C, strain dcc1, stronger effect = lower value 0.971 | locus YCL029C, strain bik1, stronger effect = lower value 1 | locus YCL061C, strain MRC1, stronger effect = lower value 0.962 | locus YCL069W, strain vba3, stronger effect = lower value 0.998 | locus YCR088W, strain abp1, stronger effect = lower value 0.993 | locus YDL005C, strain med2, stronger effect = lower value 1 | locus YDL035C, strain GPR1, stronger effect = lower value 1 | locus YDL040C, strain nat1, stronger effect = lower value 0.997 | locus YDL074C, strain BRE1, stronger effect = lower value 1.03 | locus YDL101C, strain DUN1, stronger effect = lower value 1.03 | locus YDL134C, strain PPH21, stronger effect = lower value 1.03 | locus YDL185W, strain tfp1, stronger effect = lower value 1.02 | locus YDL192W, strain arf1, stronger effect = lower value 0.984 | locus YDR001C, strain nth1, stronger effect = lower value 1 | locus YDR069C, strain doa4, stronger effect = lower value 0.951 | locus YDR101C, strain arx1, stronger effect = lower value 0.985 | locus YDR162C, strain NBP2, stronger effect = lower value 0.997 | locus YDR195W, strain ref2 0.949 | locus YDR297W, strain sur2, stronger effect = lower value 0.927 | locus YDR318W, strain mcm21, stronger effect = lower value 1.02 | locus YDR334W, strain swr1, stronger effect = lower value 1.04 | locus YDR335W, strain msn5, stronger effect = lower value 1 | locus YDR388W, stronger effect = lower value 1.01 | locus YDR502C, strain sam2, stronger effect = lower value 1.05 | locus YEL003W, strain gim4, stronger effect = lower value 0.942 | locus YEL037C, strain rad23, stronger effect = lower value 1 | locus YEL061C, strain CIN8 (second series), stronger effect = lower value 1 | locus YEL061C, strain CIN8, stronger effect = lower value 1 | locus YER015W, strain faa2, stronger effect = lower value 1.01 | locus YER016W, strain bim1, stronger effect = lower value 0.995 | locus YER110C, stronger effect = lower value 1.02 | locus YER111C, strain swi4, stronger effect = lower value 1 | locus YER155C, strain BEM2, stronger effect = lower value 0.994 | locus YER167W, strain BCK2, stronger effect = lower value 0.992 | locus YFR010W, strain ubp6, stronger effect = lower value 0.979 | locus YGL078C, strain dbp3, stronger effect = lower value 1.05 | locus YGL086W, strain mad1, stronger effect = lower value 1.02 | locus YGL167C, strain pmr1, stronger effect = lower value 0.999 | locus YGL173C, strain kem1, stronger effect = lower value 0.977 | locus YGL227W, strain vid30, stronger effect = lower value 0.998 | locus YGL240W, strain doc1, stronger effect = lower value 0.915 | locus YGL248W, strain PDE1, stronger effect = lower value 1.03 | locus YGL253W, strain hxk2, stronger effect = lower value 0.991 | locus YGR135W, strain pre9, stronger effect = lower value 1.08 | locus YGR252W, strain gcn5, stronger effect = lower value 1.09 | locus YHR013C, strain ard1, stronger effect = lower value 1.01 | locus YHR027C, strain rpn1, stronger effect = lower value 1 | locus YHR030C, strain SLT2, stronger effect = lower value 0.945 | locus YHR079C, strain IRE1 (second series), stronger effect = lower value 1.01 | locus YHR079C, strain IRE1, stronger effect = lower value 0.971 | locus YHR094C, strain hxt1, stronger effect = lower value 1.01 | locus YHR129C, strain ARP1, stronger effect = lower value 1.01 | locus YHR142W, strain chs7, stronger effect = lower value 0.923 | locus YHR200W, strain rpn10, stronger effect = lower value 1.04 | locus YIL066C, strain RNR3, stronger effect = lower value 1.01 | locus YIL073C, strain SPO22, stronger effect = lower value 1.03 | locus YIL125W, strain kgd1, stronger effect = lower value 1.01 | locus YIR030C, strain dcg1, stronger effect = lower value 1.01 | locus YJL092W, strain hpr5, stronger effect = lower value 0.992 | locus YJL095W, strain BCK1 (second series), stronger effect = lower value 0.934 | locus YJL095W, strain BCK1, stronger effect = lower value 1.03 and 0.976 | locus YJL115W, strain asf1, stronger effect = lower value 1.01 | locus YJL129C, strain trk1, stronger effect = lower value 0.956 | locus YJL134W, strain LCB3, stronger effect = lower value 0.995 | locus YJL154C, strain vps35, stronger effect = lower value 1.01 | locus YJL164C, strain tpk1, stronger effect = lower value 0.946 | locus YJL166W, strain qcr8, stronger effect = lower value 0.945 | locus YJL168C, strain set2, stronger effect = lower value 1.03 | locus YJL187C, strain SWE1 (second series), stronger effect = lower value 1.04 | locus YJL187C, strain SWE1, stronger effect = lower value 0.937
active: locus YDR137W, strain rgp1, stronger effect = lower value 0.8 | locus YDR159W, strain sac3, stronger effect = lower value 0.841 | locus YDR392W, strain spt3, stronger effect = lower value 0.37 | locus YER155C, strain BEM2 (second series), stronger effect = lower value 0.795
